# Source: PubChem BioAssay (National Center for Advancing Translational Sciences (NCATS))
# In the library only some 4.2% were active in any assay of this set; here they are far more common.
# SW480 rereplic: induces DNA re-replication in SW480 colon adenocarcinoma cells | AID 624297 | SW480 DNA re-replication, Hoechst DNA content imaging, 48 h | Potency, µM (highest dose often 46.1 µM), for inactives: at the top dose re-replication activation, actives largely listed as activators | 1.8% of 340,000 active; also: % of control where 0% means no effect; nearly all actives have a fitted effect of over 55% in size
#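 SW480 cells exposed to compounds for 48 hr at 37 C, 5% CO2, then Hoechst-stained 40 min. Nuclear DNA content imaged by fluorescence scanning (405 nm excitation, 500-530 nm emission); re-replication scored as increased high-intensity nuclei.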
# Integrin act MD: activators of alpha7 integrin expression for muscular dystrophy | alpha7betagal myoblasts, beta-gal FDG fluorescence, 48 h | Potency, µM (titrated, usually from 38.3 µM), inactives show at the highest dose activation, hits mostly activators | 0.064% of 350,000 active | AID 624291;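 also: 100% = response of the positive control SU9516; nearly all actives have a fitted effect of over 60% in size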
#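 Alpha7betagal+/- myoblasts (passage 13) were plated 16-24 hr, then exposed to compounds (1:260 dilution of DMSO stock) for 48 hours at 37C. After MPER lysis, β-galactosidase reporter activity was read as FDG fluorescence (ex 480/em 540) after 30 minutes.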
# Mito fusion act: mitochondrial division inhibition or fusion activation; S. cerevisiae fusion-defective mutant growth rescue, CellTiterGlo 48 h; Potency, µM (top dose mostly 46.1 µM), without a hit: at the top dose growth rescue (activation), usual class: activators; 0.23% of 320,000 active; also: % of control where 0% means no effect; nearly all actives have a fitted effect of over 45% in size
#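 Read-out: ATP-based luminescence (CellTiterGlo, 10 min ambient) reporting growth of fusion-defective ts yeast after 48 hours at 37C on glycerol/ethanol YPEG medium in the presence of compound.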
# A-T KAP1 phos: candidate therapy for ataxia-telangiectasia. F2112 A-T fibroblasts, KAP-1 phosphorylation AlphaLISA; neocarzinostatin DNA damage 30 min before lysis. 0.19% of 320,000 active. AID 485349. Potency, µM (highest dose often 57.5 µM), for the others: at the highest dose activation, usual class: activators; also: % of control where 0% means no effect; nearly all actives have a fitted effect of over 45% in size
#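 hTERT-immortalized A-T patient fibroblasts (F2112), 500 cells/well in OPTI-MEM, 1% FBS, got compounds for 60 min, then NCS for 30 min at 37C. Lysates were then assayed for phospho-KAP-1 by AlphaLISA (anti-pKAP1 donor, anti-KAP1 acceptor beads), 6 hr at 25C.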
# MCF10A rereplic: DNA re-replication induction in MCF 10a cells. MCF 10A DNA re-replication, Hoechst nuclear intensity, 48 h. AID 624296. 2.9% of 350,000 active. Potency, µM (highest dose often 46.1 µM), without a hit: at the top dose activity, positive = re-replication, hits mostly activators; also: % of control where 0% means no effect; nearly all actives have a fitted effect of over 50% in size
# * hit, by the source's call; u = inconclusive; x = no result shown; [ ] = remark or other dose. Calls follow the shape of the dose curve; as a rule, active = well fitted activation curve with a large enough effect; inconclusive = small, poorly fitted or top-dose-only effect; inactive = no such curve, though single readings can be large or run the other way. Potency is read from the fitted curve at half-maximal effect.
SMILES,SW480 rereplic,Integrin act MD,Mito fusion act,A-T KAP1 phos,MCF10A rereplic
Nc1c(C(=O)Nc2ccc(Br)cc2)sc2nc(-c3ccco3)ccc12,u,-27%,2%,16%,5.2µM*
CC1=CC(C)(C)n2c(O)c(N=N)c3c(C)c(C)cc1c32,u,14%,0%,19%,23µM*
O=C(NC(=S)NC1CCS(=O)(=O)C1)c1ccccc1 (stereo not drawn),0%,-21%,0%,9%,-5%
Cn1ccnc1SCC(=O)N1CCN(S(=O)(=O)c2ccccc2)CC1,-13%,0%,-4%,0%,8%
Cc1cc(N/N=C/c2ccco2)c2ccccc2n1,3%,-25%,6%,3%,0%
CCOc1ccc(C(NC(=O)c2ccco2)c2ccc(OC)c(OC)c2)cc1 (stereo not drawn),u,19%,-9%,-8%,3.7µM*
Cc1ccccc1-n1c(SC(C)C(=O)NCC2CCCO2)nnc1-c1ccncc1 (stereo not drawn),-104%,17%,x,x,3%
Oc1cccc(Nc2nc(O)c(/C=C3\C=Nc4ccccc43)s2)c1,u,19%,7%,-6%,u
O=CNc1ccc2c3c(cccc13)-c1ccccc1-2,2.3µM*,-14%,x,x,u
Cc1c(C(=O)OCc2ccccc2)[nH]c2c1C(=O)CC(c1ccco1)C2 (stereo not drawn),u,u,-3%,-7%,u
CCN(CC)c1ccc(NC(=O)c2ccccc2F)cc1,18µM*,-25%,11%,-4%,u
CCC1CCCCN1CCCNC(=O)c1ccc2nc(N3CCC(C)CC3)sc2c1 (stereo not drawn),18µM*,-63%,1%,1%,20%
CC(C)Cc1cc(C(=O)O)c2ccccc2n1,-16%,-3%[7.66 µM],x,x,-10%
CC(C)(C)c1ccc(OCC(=O)Nc2ccc(-c3nc4cccnc4o3)cc2)cc1,14%,12%,4%,x,16µM*
CCCn1c(=N)c(S(=O)(=O)c2ccc(F)cc2)cc2c(=O)n3ccccc3nc21,u,u,0%,-8%,u
CCOc1ccc(NS(=O)(=O)c2ccc(-c3cnc(C4CC4)o3)cc2)cc1,30%,-24%,-11%,21%,6.5µM*
N#CC1=C(N)NC(=S)C(C(N)=O)C1c1ccc(Cl)cc1Cl (stereo not drawn),16µM*,-78%,-1%,-3%,15µM*
CC(C)(C)OC(=O)N(CCc1ccccc1)Cc1cccc(OCc2cccc(NC(=O)C3CCCC3)c2)c1,-2%,-7%,x,x,u
CCCOc1ccc(C(=O)CCC(=O)OCC(=O)Nc2ccc(OCC)cc2)cc1,x,x,-1%,14µM*,x
Cc1[nH]c2ccccc2c1C(=O)C(=O)NCc1nnnn1-c1ccc(F)cc1,x,15%,x,x,x
O=C(COC(=O)COc1ccc(Br)cc1)Nc1ccc2c(c1)OCCO2,0%,-22%,-2%,15%,8%
Clc1ccc2c(N/N=C/c3ccc(Br)cc3)ccnc2c1,18µM*,-56%,-40%,3%,2.6µM*
CCOC(=O)C1C(c2ccc([N+](=O)[O-])cc2)C2C(=O)NN=C2CC1(C)O (stereo not drawn),-10%,18%,-3%,-6%,1%
CN(C)S(=O)(=O)c1ccc2c(c1)/C(=C/c1cc3c([nH]1)CCCC3)C(=O)N2,10µM*,x,-75%,-11%,u
COc1ccc2c(C#CCCO)c(-c3ccc(S(C)(=O)=O)cc3)sc2c1,u,-9%,x,u,21µM*
SMILES,SW480 rereplic,Integrin act MD,Mito fusion act,A-T KAP1 phos,MCF10A rereplic
O=C(OCn1ncc(Cl)c(Cl)c1=O)c1ccc(F)cc1,x,x,-22%,-4%,x
COc1cc2c(c(OC)c1OC)-c1ccc(SC)c(=O)cc1C(NC(=O)C(F)(F)F)CC2 (stereo not drawn),0.021µM*,-1%,x,x,u
N#CC1=C(SCC(=O)c2ccccc2)NC2=C(C(=O)CCC2)C1c1ccco1 (stereo not drawn),15µM*,-52%,22%,3%,8.9µM*
CCCCn1c(=S)[nH]c2ccc(N3CCOCC3)cc2c1=O,x,x,0%,-1%,x
CC(C)c1ccc(NC(=O)C2CCN(c3ncnc4c3nc3n4CCCCC3)CC2)cc1,u,19%,1%,6%,16µM*
COC(=O)C1=CN(Cc2ccc(OC)c(OC)c2)C=C(C(=O)OC)C1c1ccc(O)cc1,99%,13%,4%,25%,u
O=C(NC(=S)Nc1ccccn1)c1ccccc1,-5%,-9%,35µM*,3%,-2%
O=C(COC(=O)CCN1C(=O)C2CC=CCC2C1=O)Nc1ccc(Cl)cc1F (stereo not drawn),-54%,-19%,-2%,3%,8%
CSc1ncccc1C(=O)OCC(=O)c1cc(C)n(C)c1C,-1%,10µM*,x,-29%,0%
CCOC(=O)c1sc2nc3c(SCC(=O)O)cc(C(=O)c4cc(F)ccc4O)cn3c(=O)c2c1C,-1%,16%,-6%,3%,3.3µM*
CC(C)Cc1ccc(CN2CCCC(NC(=O)c3ccnn3C)C2)cc1 (stereo not drawn),-6%,-43%,-6%,1%,23%
CN(c1ccccc1)S(=O)(=O)c1ccc(NC(=O)c2ccc(F)cc2)cc1,9%,-7%,x,x,u
Cn1c(/C(C#N)=C/c2ccncc2)nc2ccccc21,18µM*,0%,-6%,-2%,u
COc1ccc(-c2nn(-c3ccccc3)cc2/C=N/O)cc1OC,u,-10%,-50%,-10%,16µM*
CCCCN=C1SC(C(=O)Nc2sc3c(c2C(=O)OC)CCC3)C(N)=C1C(=O)N1CCOCC1 (stereo not drawn),354%,19%,x,x,21µM*
CCC1=Nc2cc(C(=O)NCc3ccco3)ccc2Sc2ccccc21,8.2µM*,13%,u,-13%,4.1µM*
COCc1cc(C)nc2sc(C(=O)Nc3ccccc3OC)c(N)c12,21µM*,33%,5%,30%,u
COc1coc(/C=C/C(=O)O)cc1=O,1.5µM*,2%,15%,-3%,-1%
CC(=O)c1cccc(NC(=O)c2ccc([N+](=O)[O-])o2)c1,u,-79%,x,x,4.1µM*
OCCC1CN(Cc2nc(-c3ccc(F)cc3)cs2)CCN1CCc1ccccc1 (stereo not drawn),18%,2%,11%,4%,-5%
COc1ccc(NC(=O)c2cccc3ccccc23)cc1,u,3%,4%,2%,21µM*
COCCN1C(=O)c2ccc(C(=O)Nc3nccs3)cc2C1=O,1.2µM*,-2%,3%,-1%,u
O=C(Nc1ncc2c(n1)CC(c1cccc(Cl)c1)CC2=O)c1ccco1 (stereo not drawn),-4%,18%,-1%,13µM*,0%
Cc1cccc(NC(=O)CNC(=O)Cn2ncc(Cl)c(Cl)c2=O)c1C,8.2µM*,-53%,x,-3%,5.2µM*
